Molecules are shown by their SMILES. Several values for one entry are separate records, joined by “and”; a condition that tells them apart may be missing. Equal entries are not always repeated. Results filed as inconclusive are left out. Activity calls are given as the source filed them. Rule for the calls: active = hit-call score of the fitted dose curve at least 0.9, where 1 is the maximum; inconclusive = response in the unintended direction; inactive = score below 0.9.

Cellular tumor antigen p53 (Homo sapiens), sequence (P04637 whole entry, looked up): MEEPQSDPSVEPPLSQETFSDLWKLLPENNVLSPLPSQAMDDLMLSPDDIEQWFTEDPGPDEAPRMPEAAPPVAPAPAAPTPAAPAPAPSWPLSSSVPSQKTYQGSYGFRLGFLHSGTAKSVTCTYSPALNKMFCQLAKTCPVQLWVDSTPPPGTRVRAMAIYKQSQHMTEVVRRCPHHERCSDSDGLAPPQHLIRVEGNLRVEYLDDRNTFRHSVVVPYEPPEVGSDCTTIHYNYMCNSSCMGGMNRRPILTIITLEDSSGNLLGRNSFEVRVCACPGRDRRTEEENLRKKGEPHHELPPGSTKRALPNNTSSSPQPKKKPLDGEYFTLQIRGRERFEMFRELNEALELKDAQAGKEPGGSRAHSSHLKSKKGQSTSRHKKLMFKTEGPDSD

System in the first assay: not listed separately
The assay can be described thus: TOX21_p53_BLA_p3_viability: Viability Assessment in the Tox21 HCT-116 p53 Agonism Beta-lactamase Assay, Phase 3 (AID 2283593).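 Note: cells exposed to compound for 16 h before reading.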 A digest of the protocol: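 Cellular ATP was quantified by CellTiter-Glo luminescence, read after 30 min at room temperature. Beforehand, HCT116 cells (4000/well) received compound 5 h post-seeding, 217-fold diluted from DMSO, then incubated 16 h at 37C.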
Turning to `CCC(Cc1c(I)cc(I)c(N)c1I)C(=O)O` (stereo not given), the call was inactive.

With `CC(=O)CCC(C)C`, the call was inactive.

Consider `O=C1C=CC(=O)N1c1ccccc1`, for which the AC50 was 87.1 µM (active).

For the molecule `CC(C)OC=O`, the call was inactive.

In the case of `Cc1ccc(O)c(-n2nc3ccccc3n2)c1`, the molecule was classed as inactive.

With `CCCCC(CC)COC(=O)c1ccc(N(C)C)cc1` (stereo not given), the molecule was classed as inactive.

In the case of `OCC1CCCO1` (stereo not given), the outcome was inactive.

`F[Si-2](F)(F)(F)(F)F`: the result was inactive.

For the molecule `CCN=C1C=CC(=C(c2ccc(N(CC)CC)cc2)c2ccc(N(CC)CC)cc2)c2ccccc21`, the concentration at half-maximal activity (AC50) is 66.1 µM (active).

As to `C[C@]12CC[C@H]3C(=CCc4cc(O)ccc43)[C@@H]1CCC2=O`, the call was inactive.

On to `CCCCCCCC/C=C\CCCCCCCC(=O)N(C)CC(=O)O`, for which the AC50 was 45.1 µM (active).

`CCc1cc(Cc2cc(CC)c(N)c(CC)c2)cc(CC)c1N`: the molecule was called inactive.

Regarding `CCOC(OCC)OCC`, the molecule was classed as inactive.

In the case of `O=C(c1ccccc1)c1ccc(O)cc1O`, the result was inactive.

Consider `CCN=c1cc2oc3cc(NCC)c(C)cc3c(-c3ccccc3C(=O)OCC)c-2cc1C`, for which the AC50 is 59.6 µM (active) and 36.8 µM (active).

`Cc1ccc([N+](=O)[O-])c(C)c1`: the outcome was inactive.

In the case of `CCCCOC(=O)C(C)O` (stereo not given), the outcome was inactive.

Another assay concerns the target Cellular tumor antigen p53 (Homo sapiens) (UniProt P04637). Put plainly: TOX21_p53_BLA_p3_ratio: Tox21 HCT-116 p53 Agonism Beta-lactamase Assay, Ratio, Phase 3 (AID 2283596). The gist of the method: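 HCT116 p53-bla cells (4000/well) given compound in DMSO (217-fold dilution) after 5 h, incubated 16 h at 37C. CCF4-AM substrate 2 h at room temperature; 460/530 nm emission ratio, gain fitted against DMSO.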
Take `CCC(Cc1c(I)cc(I)c(N)c1I)C(=O)O` (stereo not given): the result was inactive.

For `CCCCOC(=O)[C@H](C)O`, the result was inactive.

Take `CC(=O)CCC(C)C`: the outcome was inactive.

Take `O=C1C=CC(=O)N1c1ccccc1`: the AC50 is 86.8 µM (active).

`CC(C)OC=O`: the outcome was inactive.

Turning to `Cc1ccc(O)c(-n2nc3ccccc3n2)c1`, the result was inactive.

Turning to `CC(C)Nc1ccc(NC(C)C)c2c1C(=O)c1ccccc1C2=O`, the result was inactive.

As to `CCOC(=O)C1CC(=O)C(=C(O)C2CC2)C(=O)C1` (stereo not given), the outcome was inactive.

Turning to `CCCCC(CC)COC(=O)c1ccc(N(C)C)cc1` (stereo not given), the outcome was inactive.

On to `F[Si-2](F)(F)(F)(F)F`, for which the result was inactive.

Turning to `CCN=C1C=CC(=C(c2ccc(N(CC)CC)cc2)c2ccc(N(CC)CC)cc2)c2ccccc21`, the concentration at half-maximal activity (AC50) is 2.8 µM (active).

Take `C[C@]12CC[C@H]3C(=CCc4cc(O)ccc43)[C@@H]1CCC2=O`: the result was inactive.

As for `CCCCCCCC/C=C\CCCCCCCC(=O)N(C)CC(=O)O`, the half-maximal activity concentration (AC50) is 81.1 µM (active).

As for `CCc1cc(Cc2cc(CC)c(N)c(CC)c2)cc(CC)c1N`, the result was inactive.

On to `O=C(c1ccccc1)c1ccc(O)cc1O`, for which the outcome was inactive.

As to `CCN=c1cc2oc3cc(NCC)c(C)cc3c(-c3ccccc3C(=O)OCC)c-2cc1C`, the AC50 was 17.8 µM (active) and 31.3 µM (active).

As for `Cc1ccc([N+](=O)[O-])c(C)c1`, the result was inactive.

For `CCCCOC(=O)C(C)O` (stereo not given), the outcome was inactive.

In general, AC50 refers to the concentration at which the activity in the assay is half-maximal.

The values are drawn from PubChem BioAssay (EPA / NIEHS).
